Laboratory results from PubChem BioAssay (NCI).
The panel holds about 79,000 compounds, 15% with a hit somewhere; the sample as a whole holds those more often. Calls of active or inactive are those of the source. Rule as the data show it: active = growth inhibition above about 70%; inactive = the rest.

Columns and labels:
[1] = NCI Yeast Anticancer Drug Screen. Data for the rad50 strain (AID 155);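 also: 0% = growth of vehicle-only cultures of the same strain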; conditions: S. cerevisiae rad50 strain growth inhibition, stronger effect = higher value
How it was run: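 Vehicle-treated cultures provide the reference for the growth inhibition reported for compound-exposed, repair-deficient yeast.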

[2] = NCI Yeast Anticancer Drug Screen. Data for the mec2-1 strain (AID 157); conditions: S. cerevisiae mec2-1 strain, stronger effect = higher value
How it was run: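 Compounds were applied to mec2-1 yeast cells. Their growth was then compared with that of vehicle-treated cultures to give growth inhibition.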

[3] = NCI Yeast Anticancer Drug Screen. Data for the sgs1 mgt1 strain (AID 161);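 also: 0% = growth of cultures given vehicle only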; conditions: S. cerevisiae sgs1 mgt1 strain, stronger effect = higher value
How it was run: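 Growth of a repair-deficient yeast mutant was monitored after compound treatment and expressed as inhibition relative to vehicle-treated cultures.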

[4] = NCI Yeast Anticancer Drug Screen. Data for the cln2 rad14 strain (AID 165);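 also: 0% = growth equal to vehicle treated cultures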; conditions: S. cerevisiae cln2 rad14 strain, stronger effect = higher value
How it was run: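 Strain: cln2 rad14 yeast, altered in cell cycle control and DNA damage repair. Read-out: growth inhibition vs vehicle.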

[5] = NCI Yeast Anticancer Drug Screen. Data for the bub3 strain (AID 167); conditions: S. cerevisiae bub3 mutant strain, stronger effect = higher value
How it was run: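 Mutant yeast screening strain plus compound; vehicle-treated cultures serve as the 0% inhibition reference.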

[6] = NCI Yeast Anticancer Drug Screen. Data for the mlh1 rad18 strain (AID 175); conditions: S. cerevisiae mlh1 rad18 strain growth inhibition, stronger effect = higher value
How it was run: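 A repair-deficient yeast strain is exposed to test compound, and growth is scored relative to vehicle-treated controls.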

[7] = at 5.0 µM (retest, dose inferred, filed as 0.5)
[8] = at 50.0 µM (retest, dose inferred, filed as 5.0)

SMILES	growth inhibition [1, 7]	growth inhibition [1, 8]	growth inhibition ([1]; at 50.0 µM)	growth inhibition [2, 7]	growth inhibition [2, 8]	growth inhibition ([2]; at 50.0 µM)	growth inhibition [3, 7]	growth inhibition [3, 8]	growth inhibition ([3]; at 50.0 µM)	growth inhibition [4, 7]	growth inhibition [4, 8]	growth inhibition ([4]; at 50.0 µM)	growth inhibition [5, 7]	growth inhibition [5, 8]	growth inhibition ([5]; at 50.0 µM)	growth inhibition [6, 7]	growth inhibition [6, 8]	growth inhibition ([6]; at 50.0 µM)
N#Cc1cc([N+](=O)[O-])c(Cl)c([N+](=O)[O-])c1	52% (inactive)	99% (active)	91.5% (active)	46% (inactive)	99% (active)	93% (active)	100% (active)	100% (active)	93.8% (active)	67% (inactive)	101% (active)	93.3% (active)	101% (active)	100% (active)	92.7% (active)	37% (inactive)	100% (active)	92.2% (active)
OC1CC([CH2][Hg][I])OC([CH2][Hg][I])C1 (configuration not stated)	99% (active)	98% (active)	92.8% (active)	100% (active)	99% (active)	97.3% (active)	99% (active)	99% (active)	96.5% (active)	99% (active)	99% (active)	97.2% (active)	99% (active)	99% (active)	98.5% (active)	99% (active)	99% (active)	86.2% (active)
O=C(O)C1CC2c3ccccc3C1([N+](=O)[O-])c1ccccc12 (configuration not stated)	0% (inactive)	8% (inactive)	14.2% (inactive)	-1% (inactive)	4% (inactive)	1.45% (inactive)	0% (inactive)	7% (inactive)	31.1% (inactive)	-3% (inactive)	15% (inactive)	41% (inactive)	2% (inactive)	6% (inactive)	3.5% (inactive)	0% (inactive)	8% (inactive)	21.1% (inactive)
O=C(N/N=C/c1cc(Br)cc(Br)c1[O-])c1ccccc1O.O=C(N/N=C/c1cc(Br)cc(Br)c1[O-])c1ccccc1O.[Ni+2]	97% (active)	98% (active)	18.4% (inactive)	98% (active)	98% (active)	87% (active)	98% (active)	99% (active)	61.2% (inactive)	93% (active)	98% (active)	31.6% (inactive)	96% (active)	97% (active)	85.5% (active)	96% (active)	98% (active)	55.6% (inactive)
CC(=O)[CH-]C(C)=O.CC(=O)[CH-]C(C)=O.[O-]c1ccccc1.[O-]c1ccccc1.[Ti+4]	25% (inactive)	25% (inactive)	40.3% (inactive)	20% (inactive)	20% (inactive)	0.3% (inactive)	19% (inactive)	19% (inactive)	11.4% (inactive)	21% (inactive)	21% (inactive)	15.2% (inactive)	6% (inactive)	6% (inactive)	7.05% (inactive)	-9% (inactive)	-9% (inactive)	16.9% (inactive)
CC(C)c1ccc(C(C)C)c(C(=O)CN2CCOCC2)c1	4% (inactive)	13% (inactive)	41.1% (inactive)	8% (inactive)	34% (inactive)	34.8% (inactive)	3% (inactive)	19% (inactive)	42.6% (inactive)	-1% (inactive)	2% (inactive)	-3.3% (inactive)	3% (inactive)	17% (inactive)	97.8% (active)	5% (inactive)	20% (inactive)	35.4% (inactive)
CC(=O)OC1CCC2C3CCC4C(F)C(=O)C(F)(F)CC4(C)C3CCC12C (configuration not stated)	2% (inactive)	78% (active)	49% (inactive)	-12% (inactive)	93% (active)	5.6% (inactive)	-2% (inactive)	91% (active)	63.5% (inactive)	-3% (inactive)	46% (inactive)	63% (inactive)	-1% (inactive)	60% (inactive)	8.95% (inactive)	0% (inactive)	90% (active)	12.7% (inactive)
CN(C)CCBr	86% (active)	95% (active)	38% (inactive)	16% (inactive)	92% (active)	88.1% (active)	61% (inactive)	94% (active)	92.9% (active)	-1% (inactive)	84% (active)	64.2% (inactive)	-10% (inactive)	81% (active)	55.6% (inactive)	49% (inactive)	95% (active)	96.7% (active)
C[CH2][Pb]([CH2]C)([CH2]C)[O]C(=O)COc1ccc(Cl)cc1Cl	29% (inactive)	84% (active)	91.5% (active)	14% (inactive)	89% (active)	95.1% (active)	3% (inactive)	94% (active)	95% (active)	2% (inactive)	91% (active)	85.7% (active)	-4% (inactive)	95% (active)	95.6% (active)	29% (inactive)	96% (active)	97% (active)
CN1CCOC12CCC1(C)C(CCC3C4CCC(O)C4(C)CCC31)C2 (configuration not stated)	-11% (inactive)	-5% (inactive)	77.5% (active)	-14% (inactive)	-8% (inactive)	5.8% (inactive)	-7% (inactive)	9% (inactive)	58% (inactive)	1% (inactive)	8% (inactive)	-6.75% (inactive)	-22% (inactive)	-9% (inactive)	4.75% (inactive)	-12% (inactive)	-12% (inactive)	71.8% (active)
C[CH2][Sn]([Cl])([CH2]C)[CH2]C	7% (inactive)	87% (active)	98.3% (active)	0% (inactive)	84% (active)	98.1% (active)	0% (inactive)	91% (active)	97.3% (active)	-6% (inactive)	60% (inactive)	80.8% (active)	-18% (inactive)	83% (active)	98.2% (active)	2% (inactive)	92% (active)	98.2% (active)
O=C(Cc1c2ccccc2cc2c1ccc1ccccc12)N(CCCl)CCCl	61% (inactive)	94% (active)	98.8% (active)	15% (inactive)	97% (active)	99.3% (active)	80% (active)	98% (active)	99.2% (active)	5% (inactive)	95% (active)	94.3% (active)	17% (inactive)	97% (active)	98.3% (active)	42% (inactive)	96% (active)	99% (active)
C1CN1[PH+](N1CC1)N1CC1.C1CN1[PH+](N1CC1)N1CC1.[I][Pt][I]	2% (inactive)	20% (inactive)	66.5% (inactive)	0% (inactive)	20% (inactive)	14.8% (inactive)	2% (inactive)	30% (inactive)	59.8% (inactive)	1% (inactive)	14% (inactive)	21.8% (inactive)	2% (inactive)	21% (inactive)	22.7% (inactive)	5% (inactive)	44% (inactive)	73.8% (active)
Cc1cc(N(CCCl)CCCl)ccc1C=Nc1ccc(-c2csc(Cc3ccccc3)n2)c(Cl)c1	5% (inactive)	89% (active)	92.7% (active)	-7% (inactive)	96% (active)	94.5% (active)	2% (inactive)	97% (active)	94.2% (active)	-18% (inactive)	91% (active)	91.1% (active)	6% (inactive)	94% (active)	89.2% (active)	-17% (inactive)	94% (active)	93.7% (active)
O=C([O-])C(F)(F)C(F)(F)F.[C-]#[O+].[C-]#[O+].[C-]#[O+].[C-]#[O+].[C-]#[O+].[Re]	15% (inactive)	15% (inactive)	83.7% (active)	13% (inactive)	13% (inactive)	92% (active)	12% (inactive)	12% (inactive)	90.7% (active)	12% (inactive)	12% (inactive)	68.5% (inactive)	-4% (inactive)	-4% (inactive)	91.5% (active)	10% (inactive)	10% (inactive)	44% (inactive)
C[CH2][Hg]	98% (active)	99% (active)	99.1% (active)	100% (active)	99% (active)	99.5% (active)	99% (active)	99% (active)	57.1% (inactive)	99% (active)	100% (active)	59.3% (inactive)	99% (active)	99% (active)	99.2% (active)	94% (active)	99% (active)	52.2% (inactive)
O=C(O)C(CSC(c1ccccc1)c1ccccc1)NC(=O)C(c1ccccc1)c1ccccc1 (configuration not stated)	6% (inactive)	86% (active)	52.5% (inactive)	11% (inactive)	89% (active)	83.3% (active)	11% (inactive)	86% (active)	69.8% (inactive)	15% (inactive)	84% (active)	96.2% (active)	8% (inactive)	64% (inactive)	85.7% (active)	9% (inactive)	88% (active)	97.1% (active)
Cc1ccc(OP(=O)(Oc2ccc(C)cc2)Oc2ccc(C)cc2)cc1.Cc1ccc(OP(=O)(Oc2ccc(C)cc2)Oc2ccc(C)cc2)cc1.Cc1ccc(OP(=O)(Oc2ccc(C)cc2)Oc2ccc(C)cc2)cc1.Cc1ccc(OP(=O)(Oc2ccc(C)cc2)Oc2cccc(C)c2)cc1.[Cd+2].[O-][Cl+3]([O-])([O-])O	12% (inactive)	64% (inactive)	58.6% (inactive)	6% (inactive)	33% (inactive)	45% (inactive)	9% (inactive)	29% (inactive)	20% (inactive)	-11% (inactive)	32% (inactive)	62.6% (inactive)	10% (inactive)	23% (inactive)	36.6% (inactive)	10% (inactive)	36% (inactive)	39.2% (inactive)
Cc1ccc(S(=O)(=O)N=S(=O)(CCCl)CCCl)cc1	16% (inactive)	98% (active)	94% (active)	17% (inactive)	97% (active)	88.5% (active)	25% (inactive)	99% (active)	97.5% (active)	18% (inactive)	94% (active)	62.9% (inactive)	9% (inactive)	89% (active)	47.4% (inactive)	27% (inactive)	98% (active)	96.7% (active)
